An excerpt weighted towards active compounds, which were near 2% of everything screened.
M4 ag: CHRM4 agonism in calcium assay; P08173; CHO-K1 hM4/Gqi5, Fluo-8 calcium fluorescence; vehicle 0%, full acetylcholine response 100%; activation, % at 3 µM; hit rate 0.14% among 360,000; AID 624127;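 active = activation above the run mean over all test wells plus 3 SD, cut at about 32% in these data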;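 also: peak over basal fluorescence ratio per well then scaled between controls; 0% = DMSO wells and 100% = acetylcholine at EC100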
Target sequence (P08173 whole entry, looked up): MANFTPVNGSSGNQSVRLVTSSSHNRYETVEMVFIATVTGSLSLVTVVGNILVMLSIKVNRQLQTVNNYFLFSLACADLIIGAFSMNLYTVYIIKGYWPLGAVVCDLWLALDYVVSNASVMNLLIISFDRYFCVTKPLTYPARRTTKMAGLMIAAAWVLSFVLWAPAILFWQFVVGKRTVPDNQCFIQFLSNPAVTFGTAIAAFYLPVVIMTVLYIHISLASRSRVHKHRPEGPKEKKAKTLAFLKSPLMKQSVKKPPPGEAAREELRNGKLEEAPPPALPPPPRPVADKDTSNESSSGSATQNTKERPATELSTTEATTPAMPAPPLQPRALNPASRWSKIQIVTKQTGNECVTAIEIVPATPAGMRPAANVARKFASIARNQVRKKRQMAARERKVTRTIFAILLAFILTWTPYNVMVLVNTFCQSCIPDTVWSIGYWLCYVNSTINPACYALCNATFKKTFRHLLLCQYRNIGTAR
M4 PAM: positive allosteric modulators of human muscarinic M4 receptor | AID 624126 | activation, % at 3 µM | CHO-K1 hM4/Gqi5, Fluo-8 calcium fluorescence, ACh EC20; 0% = ACh EC20, 100% = maximal ACh | hit rate 0.4% among 360,000;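 active = activation above its plate's cutoff, the mean activation of sample wells plus 3 SD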
CHO-K1 Ca PAM: counter-screen for M1 PAMs: effect in parental CHO-K1 cells | ATP EC20, Fluo-8 calcium fluorescence; 0% at ATP EC20, 100% at ATP max | activation, % at 3 µM | hit rate 0.02% among 360,000 | AID 602247;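 active = activation above the run cutoff, the mean activation of all test compounds plus 3 SD, cut at about 40% in these data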;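 also: peak over basal fluorescence ratio in a 140 s read after ATP addition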
CHRM4 antagonist: antagonists of human muscarinic M4 receptor (CHRM4) | CHO-hM4 cells, ACh EC80, Fluo-8 calcium fluorescence | inhibition, % at 3 µM | hit rate 0.73% among 360,000 | AID 624125;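 active = inhibition above its plate's cutoff, the mean inhibition of sample wells plus 3 SD, cut at about 27% in these data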;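 also: 0% = acetylcholine EC80 with DMSO and 100% = DMSO without agonist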
M1 ag parental: counter-screen for M1 agonists: effect in parental CHO-K1 cells; activation, % at 3 µM; hit rate 0.48% among 360,000; Fluo-8 calcium fluorescence; scaled to maximal ATP response, vehicle zero; AID 602248; in the data active = activation above about 15%;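 also: untransfected CHO-K1 host cells lacking M1 receptor as counterscreen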
CHO-K1 Ca antag: nonselective inhibitor or artifact in parental CHO-K1 cells | ATP-induced calcium, Fluo-8 fluorescence | hit rate 0.6% among 360,000 | AID 602250 | inhibition, % at 3 µM;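 active = inhibition above a per-plate cutoff, the plate's mean sample inhibition plus 3 SD, cut at about 24% in these data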;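 also: 0% = DMSO plus EC80 ATP and 100% = DMSO alone without ATP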
Starred values were filed as active, the others as inactive; . = no result shown; + = active, no number.

SMILES	M4 ag	M4 PAM	CHO-K1 Ca PAM	CHRM4 antagonist	M1 ag parental	CHO-K1 Ca antag
COc1ccc(S(=O)(=O)N2CCCCC2)cc1NC(=O)c1cccs1	1	1	-19	-1	0	5
COc1ccc2oc(=O)c(C(=O)NCc3ccc(F)cc3)cc2c1	2	-4	12	10	16*	4
O=C(Nn1c(C2CCCCC2)nc2ccccc2c1=O)c1ccc([N+](=O)[O-])cc1	2	-6	-14	2	0	24*
COc1ccc(Cl)c2sc(N3CCN(C(=O)C4=COCCO4)CC3)nc12	6	19	9	-6	4	-9
c1ccc(Nc2nc(N3CCOCC3)nc(N3CCOCC3)n2)cc1	1	31*	10	3	0	2
CCC(C)(C)n1nnnc1C(c1ccccn1)N1CCOCC1 (stereo not drawn)	0	3	10	3	1	-14
COc1ccccc1N1CCN(/N=C\c2sccc2C)CC1	4	-1	11	8	20*	3
COc1cccc(C=C2SC(=S)NC2=O)c1	2	-1	-7	-4	1	-6
CCOC(=O)C(NC(=O)CC)(Nc1cc(C)on1)C(F)(F)F (stereo not drawn)	1	34*	10	-8	0	-2
Cc1ccc(N=Cc2cc(Br)cc(Cl)c2O)cc1	0	-6	14	-2	0	1
C=C1C(=O)[C@]23C[C@H]1CC[C@H]2[C@]1(C)[C@@H](O)CC[C@@](C)(C(=O)O)[C@H]1C[C@@H]3O	0	-3	-7	-13	0	29*
O=S(=O)(c1ccc(NC(=S)NCc2cccnc2)cc1)N1CCCCC1	32	-15	-6	38*	10	3
Cc1ccc(C)c(S(=O)(=O)NCC(=O)N2CCCC2)c1	0	2	25	-10	1	-10
O=C(Nc1ccc(Cl)c(Cl)c1)Nc1nccs1	17	-33	-24	21	11	34*
COc1ccc(C2C(C(=O)N3CCCC3)c3cc(OC)c(OC)cc3C(=O)N2C)cc1 (stereo not drawn)	1	-2	-8	5	0	26*
CO/N=C/c1ccc(N2CCN(C(=O)c3ccc(F)cc3)CC2)c([N+](=O)[O-])c1	24	57*	7	56*	9	2
Cc1ccnc(NS(=O)(=O)c2ccc(NC(=O)Cc3ccccc3)cc2)n1	0	3	-10	1	0	25*
C=CCC[C@H](Cc1ccc(F)cc1)C(=O)OC[C@H](Cc1c[nH]c2ccccc12)NC(=O)[C@H](CC=C)CC(=O)NCCO	18	0	-7	30*	1	5
CCOC(=O)C1=C(NC(=S)NC(=O)c2ccccc2)c2ccccc2CC1(C)CC (stereo not drawn)	14	-28	22	22	20*	-5
Cc1ccc(OCCC(=O)OCC(=O)c2c(N)n(CC(C)C)c(=O)n(C)c2=O)cc1	16	-10	-1	0	12	1
Cc1ccc(C(=O)NCC(C)(C)O)cc1	0	-5	-8	4	0	26*
COCCN(C(=O)c1ccco1)C(C(=O)NC1CCCC1)c1cccs1 (stereo not drawn)	0	1	-6	0	0	25*
O=C(NNc1cc(Cl)ccc1Cl)c1cccs1	1	-5	5	9	0	-1
Cc1sc2ncn(CCn3cnc4sc(C)c(C)c4c3=O)c(=O)c2c1C	9	11	26	3	4	-13
CN(c1cccc(NC(=O)c2ccc(N(C)S(=O)(=O)c3ccccc3)cc2)c1)S(C)(=O)=O	25	-24	-12	17	16*	24*
SMILES	M4 ag	M4 PAM	CHO-K1 Ca PAM	CHRM4 antagonist	M1 ag parental	CHO-K1 Ca antag
O=c1c2cc(NC(=S)NCCN3CCCCCC3)ccc2nc2n1CCCCC2	0	-16	-6	13	0	-5
CC1(C(=O)NS(=O)(=O)c2ccc(C#N)cc2)CCN1C(=O)C1(c2ccccc2)CCCC1 (stereo not drawn)	2	18*	5	-15	0	-14
CCc1nc2ccc(C(=O)Nc3cc(-c4ccccc4)ccc3OC)cn2c1N(C)CCC(C)C	1	5	11	1	37*	-13
Nc1nonc1-n1nnc(C(=O)N/N=C/c2ccc(F)cc2)c1-c1ccc2c(c1)OCO2	2	3	4	-7	1	-19
CCOC(=O)c1ccc(OCc2c(C)noc2C)cc1	0	1	14	-5	1	-8
COc1ccc2ccccc2c1-c1sc(Nc2ccccc2)n[n+]1-c1ccc(F)cc1	32*	-8	-3	9	16*	-9
COc1cc2c(cc1OC)-c1nncn1C(C)(C)C2	0	0	-4	-1	0	-9
OC(CN1CCN(c2cccc(C(F)(F)F)c2)CC1)c1c[nH]c2ccccc12 (stereo not drawn)	6	-6	-7	4	2	30*
CC(=O)c1c(C)[nH]c(C)c1C(C)=O	1	32*	20	-8	1	-5
COc1cccc(Nc2nc3ccccc3nc2-n2nc(C)cc2C)c1	-1	6	22	-6	0	-4
CC(=O)N1CCN(c2ccc(NCc3ccc4c(c3)OCO4)cc2)CC1	2	23*	11	17	0	-18
N#CCCN(C(=O)CN1CCN(S(=O)(=O)c2ccc3c(c2)OCCO3)CC1)c1ccc(F)cc1	1	15	11	-12	-1	-15
COCCNC(=S)Nc1ccc2nc(N3CCN(C)CC3)cc(C)c2c1	0	2	5	-8	0	1
CCCCn1c(N)c(N(CCOC)C(=O)C2CCN(S(=O)(=O)c3ccc(C)cc3C)CC2)c(=O)[nH]c1=O	1	24*	16	2	1	0
Cc1ccc(NC(=S)NC2CCSc3ccccc32)cc1 (stereo not drawn)	10	-21	-9	75*	7	-1
O=C(Nc1cccc(NC(=O)c2ccc(F)cc2)c1)c1ccc(F)cc1	1	0	-2	0	0	3
Cc1c(NC(=O)C(C)OC(=O)Cc2ccc(F)cc2)c(=O)n(-c2ccccc2)n1C (stereo not drawn)	0	-4	-17	13	0	25*
NC(=O)CC(NC(=O)Cc1cccc2ccccc12)c1ccc(NCCOc2ccccc2)c([N+](=O)[O-])c1 (stereo not drawn)	2	28*	11	5	0	-9
CSc1ccc2c(c1)N(CCC1CCCCN1C)c1ccccc1S2 (stereo not drawn)	19	-19	.	98*	.	.
Cc1c(Cl)c([N+](=O)[O-])nn1CC(=O)N1CCN(Cc2ccccc2)CC1	1	0	19	0	0	-6
CC1=NN(c2ccccc2)C(c2ccco2)C1 (stereo not drawn)	0	10	6	1	0	-8

Screens (PubChem BioAssay)
